# IDE cell inh: inhibitors of human insulin-degrading enzyme in cells; hit rate 0.41% among 320,000; inhibition, % at 5.59 µM; AID 434962; HEK cells, FAbetaB cleavage, fluorescence polarization;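 active = percent inhibition above the average of all tested compounds plus 3 SD, set per screening campaign, cut at about 16% in these data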;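 also: IDE supplied by intact live HEK cells; FP after avidin binding of uncleaved biotin substrate so inhibition keeps polarization high; 0% = DMSO wells and 100% = 60 µM reference IDE inhibitor Ii1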
# IDE cell activ: IDE (human) activation, cell-based. P14735. HEK cells, FAbeta-B cleavage, fluorescence polarization; 0% vehicle, 100% cell-free pure enzyme wells. activation, % at 5.96 µM. hit rate 0.073% among 340,000;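 active = activation above the mean of all tested compounds plus 3 SD, set per screening campaign, cut at about 17% in these data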
# CRFBP-R2 agonist: CRF-BP/CRF-R2 complex agonism; AID 588473; activation, % at 13.2 µM; HEK293 CRF-R2/CRF-BP, calcium dye fluorescence (FLIPR); percent of saturating CRF peptide response; hit rate 0.46% among 350,000;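 active = activation of at least 50%, plus an integration ratio under a set limit after plate pattern correction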;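 also: plate controls were neutral control wells without compound for no effect and CRF at EC100 for full effect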
# Cardiac RTF inh: cardiac RTF calcium desensitization; P19429+P45379; IANBD-labeled cardiac RTF, Ca2+ fluorescence; inhibition, % at 7.15 µM; hit rate 0.12% among 340,000;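 active = inhibition above the mean inhibition of all tested compounds plus 3 SD, cut at about 17% in these data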;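 also: assay run at fixed EC70 calcium of 1.6 mM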
# cardiac RTF act: cardiac RTF calcium sensitization; P19429+P45379; IANBD-labeled TnC RTF fluorescence at EC20 calcium; 0% EC20 calcium, 100% full calcium; activation, % at 7.2 µM; hit rate 0.24% among 340,000; AID 493008;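 active = activation above the mean over all tested compounds plus 3 SD, cut at about 30% in these data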;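 also: rise in fluorescence read as greater calcium sensitivity of cardiac thin filaments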
# TPT1 inhibitor: C. albicans TPT1 enzyme inhibition | recombinant caTPT1, FP RNA substrate dephosphorylation | inhibition, % at 5 µM | hit rate 0.81% among 300,000 | AID 1962;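 active = inhibition above the mean of all tested compounds plus 3 SD, set per screening campaign, cut at about 24% in these data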;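 also: plate controls were DMSO alone for no effect and ferristatin control at 100 nM for full effect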
# Starred values were filed as active, the others as inactive; i = inactive; x = no result shown; + = active, no number. Sampled rows, rich in hits. Any-hit rate of the full collection: about 1.5%.
SMILES,IDE cell inh,IDE cell activ,CRFBP-R2 agonist,Cardiac RTF inh,cardiac RTF act,TPT1 inhibitor
Cc1cc(C)c2c(SC(C)C)nc(N)nc2n1,4,0,1,-61,47*,-1
O=c1[nH]c(C(Cl)Cl)nc2sc3c(c12)CCN(Cc1ccccc1)C3,-1,2,56*,-5,6,10
COc1ccc(C2=NN(CCC(=O)NCc3cccs3)C(=O)CC2)cc1,3,10,0,-1,0,0
Cn1c(=O)c(N)c2c3c(c(Br)ccc31)C(=O)c1ccccc1-2,8,-5,89*,i,+,-74
COc1ccc(C(=O)OCC(=O)c2ccco2)cc1[N+](=O)[O-],x,x,-2,x,x,x
CCN(Cc1nc(-c2ccccc2)no1)C(=O)c1ccco1,7,4,1,-8,2,-2
CN(C)c1ccc2nc3c(=O)[nH]c(=O)nc-3n(CC(O)C(O)C(O)CO)c2c1 (stereo not given),3,-4,43,-174,125*,-78
CCc1ccc(-c2nc(CS(=O)CC(=O)O)c(C)o2)cc1 (stereo not given),-4,18*,-1,-5,0,-1
CCOc1ccc(NS(=O)(=O)c2ccc(C(=O)NCC(c3ccco3)N3CCCC3)cc2)cc1 (stereo not given),5,-6,63*,-4,-4,x
COc1ccc(OC)c(/C=N\NC(=O)c2ccc(-c3ccccc3)cc2)c1,x,-14,0,3,-1,x
Cc1ccc(C(=O)NCCNC(=O)c2ccc(F)cc2)cn1,-1,2,80*,-16,-6,-5
COc1ccc(C2C=C(c3ccccc3)Nc3nnnn32)cc1 (stereo not given),2,0,0,-16,7,-2
CSCCC(NC(=O)c1ccco1)C(=O)OC(C)C(=O)NC(=O)NC1CCCCC1 (stereo not given),5,4,183*,-5,0,0
CCOC(=O)N1CCN(C(=O)c2c[nH]c3ccc(S(=O)(=O)N(C)c4ccccc4C)cc3c2=O)CC1,3,2,0,-2,-2,-1
COc1ccc(C(=O)N/N=C/c2cc3ccccc3[nH]c2=O)cc1,0,30*,-1,-4,2,-3
COC1C(CO)OC(n2c3c(Cl)cccc3c3c4c(c5c6cccc(Cl)c6[nH]c5c32)C(=O)NC4=O)C(O)C1O (stereo not given),x,-5,67*,-39,21,x
Cc1ccc(N2C(=O)c3cccc4c(N5CCN(C)CC5)ccc(c34)C2=O)c2cccnc12,0,x,89*,x,x,-67
CCCCCn1c(=N)c(S(=O)(=O)c2ccc(Br)cc2)cc2c(=O)n3cccc(C)c3nc21,-7,5,19,-7,2,-2
Cc1ccccc1OCC(=O)Nc1ccc(S(=O)(=O)Nc2ccccn2)cc1,-3,9,1,-1,7,7
CC1(C)C(=O)OC(c2cccn2-c2ccc([N+](=O)[O-])cc2)C(C)(C)C1=O (stereo not given),-2,-1,-2,-2,3,1
NC(=O)c1c(N)sc2c1CCCCC2,6,-5,-2,-1,30*,1
CN1CC(=O)Nc2ccc([N+](=O)[O-])cc2C1=O,-1,-2,8,-1,-4,-1
COCC(=O)N(C)C[C@H]1Oc2cc(C#Cc3cccnc3)ccc2S(=O)(=O)N([C@H](C)CO)C[C@H]1C,x,x,1,x,x,x
Cc1ccc(C(=O)COC(=O)C2CCC2)cc1,-1,-3,-1,-5,63*,-4
Cc1cc(Cl)ccc1OC(C)C(=O)Nc1ccccc1N1CCOCC1 (stereo not given),1,5,110*,3,0,-3
SMILES,IDE cell inh,IDE cell activ,CRFBP-R2 agonist,Cardiac RTF inh,cardiac RTF act,TPT1 inhibitor
OCCN(CCO)c1nc(N2CCCCC2)c2nc(N(CCO)CCO)nc(N3CCCCC3)c2n1,-6,17,179*,-199,177*,x
C#CCOCCOCCOCCNc1nc(N2CCN(C(=O)CCCCCCCCCCNC(=O)Cn3cc(CCCCCN)nn3)CC2)nc(N2CCN(C(=O)CCCCCCCCCCNC(=O)Cn3cc(C[C@@H](C)O)nn3)CC2)n1,2,22*,31,4,7,-2
O=[N+]([O-])c1ccc(-c2cn3nc(-c4ccccc4)c(-c4ccccc4)nc3n2)cc1,16,x,66*,x,x,17
CCOC(=O)C1=C(Cc2ccc(C)cc2)C(=O)c2ccccc2C1=O,7,x,x,x,x,-4
CCOc1ccc(NC(=O)/C(C#N)=C\c2ccc(N3CCCC3)c(C)c2)cc1,x,-4,99*,-52,72*,x
Cc1ccc(NC(=O)/C(C#N)=N/Nc2ccc(C(=O)O)cc2)c(C)c1,4,3,0,-5,0,-5
CCC(=O)N1CCN(c2nc3ccc(Br)cc3s2)CC1,9,-14,2,-1,0,-1
c1ccc(Nc2ccc3c4c(cccc24)CC3)cc1,7,-74,0,-94,52*,21
CSc1cccc(NC(=O)CN(C)S(=O)(=O)c2cnc[nH]2)c1,-3,5,2,4,-5,2
O=c1[nH]c2cc3c(cc2cc1C(c1nnnn1C1CCCCC1)N1CCSCC1)OCCO3 (stereo not given),-2,-6,54*,1,-1,3
Cc1cc(/C=C2/SC(=O)NC2=O)c(C)n1-c1ccc(N2CCOCC2)cc1,4,0,-6,0,9,-5
O=[N+]([O-])c1cccc(/C=N/Nc2nc(NCc3ccccc3)nc(N3CCOCC3)n2)c1O,4,12,69*,-7,5,0
CCOc1cc(C=C2C(=O)c3ccccc3C2=O)ccc1OCC(=O)Nc1ccc(C)cc1,2,5,113*,0,-2,-4
C=CCn1cccc(C(=O)Nc2ccc(OC)c(Cl)c2)c1=O,0,0,-1,-8,32*,2
CC1C(=O)N2CCCc3cc(NC(=O)CC(C)(C)C)cc1c32 (stereo not given),-3,4,0,2,9,0
C[C@@H]1NC(=O)N[C@@H]1CCCCCC(=O)O,-17,51*,1,4,1,-1
COc1cccc(COC(=O)C2CCN(S(=O)(=O)c3ccc(C)cc3C)CC2)c1OC,9,5,5,7,3,-1
Cc1ccc(-c2ccnc(=S)[nH]2)cc1,11,-48,-1,-10,-1,-1
CC(C)(C)OC(=O)NCc1ccc(CNC(=O)c2nc[nH]c2C(=O)N2CCc3ccccc3C2)cc1,-1,-2,-1,-2,-10,x
CNC[C@H](CC1CCCCC1)NC[C@H](Cc1ccccc1)NCCC12CC3CC(CC(C3)C1)C2,1,35*,29,-21,0,3
